# Source: PubChem BioAssay (NCATS)
# Inconclusive results are not listed. Where a call stands in place of a potency, no number is given. Calls of active or inactive are those of the source. Calls follow the shape of the dose curve; as a rule, active = well fitted curve in the direction sought with a large enough effect; inconclusive = small, poorly fitted or top-dose-only effect, or another doubt; inactive = no such curve, though single readings can be large; an effect the other way counts as inactive or inconclusive.
# Tested on: Zika virus NS2B-NS3 protease (unlinked complex)
# Assay: Primary screen GU Rhodamine qHTS for Zika virus inhibitors: Unlinked NS2B-NS3 protease assay (AID 1347159); also: nearly all actives have a fitted effect of over 60% in size
# Settings: Recombinant ZIKV NS2B-NS3 protease, Rhodamine110 substrate fluorescence; series mostly up to 107 µM
# Summary of the method: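 Enzyme 25 nM in Tris-HCl pH 8.0 + 0.01% Tween 20; compounds up to 114 microM, 15 min RT dark; + Rhod110 substrate 1.5 microM; read t0 and 15 min; delta fluorescence → % inhibition → 4-parameter Hill fit.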
row,SMILES,Potency
1,Cc1cn(C[C@H](N)C(=O)O)c(=O)n(Cc2cc(-c3ccccc3)sc2C(=O)O)c1=O,inactive
2,N#C[C@@H](O[C@@H]1O[C@H](CO[C@@H]2O[C@H](CO)[C@@H](O)[C@H](O)[C@H]2O)[C@@H](O)[C@H](O)[C@H]1O)c1ccccc1,inactive
3,COC(=O)N1CCN(C(=O)Cc2ccc(Cl)c(Cl)c2)[C@@H](CN2CCCC2)C1,inactive
4,CCc1[nH]c2ccc(OC)cc2c1CCN(C)C,inactive
5,COC1CC(=O)C23C(=O)NC(CC(C)C)C2C(C)=C(C)C(OO)C3/C=C(\C)CCC(O)C1O (stereo not given),inactive
6,CO[C@H]1[C@H](O)[C@H](O[C@H]2CC[C@]3(C)C4CC[C@]5(C)[C@H](C6=CC(=O)OC6)CC[C@]5(O)C4CC[C@@H]3C2)O[C@@H](C)[C@@H]1O (stereo not given in full),inactive
7,COc1cc2c(cc1OC)[C@@]13CCN4CC5=CCO[C@H]6CC(=O)N2[C@H]1[C@H]6[C@H]5C[C@H]43,inactive

# Tested on: Zika virus NS2B-NS3 protease (linked construct)
# Assay: Primary screen NINDS Rhodamine qHTS for Zika virus inhibitors (AID 1347160); also: nearly all actives have a fitted effect of over 55% in size
# Settings: purified NS2B-NS3 protease, Rhodamine110 substrate fluorescence; series mostly up to 57.1 µM
# Summary of the method: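 Enzyme (25 nM, linked NS2B-NS3) was preincubated 15 min with compound in 10 mM Tris-HCl pH 8.0, 0.01% Tween 20. Rhodamine110 substrate (1.5 microM) was then added and fluorescence read at start and after 15 min.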
row,SMILES,Potency
1,COc1cc(C)[nH]c(=O)c1CNC(=O)c1c(C)n([C@H](C)C2CCOCC2)c2ccccc12,inactive
2,COC1CC(OC2CCC3(C)C(CCC4C3CCC3(C)C(C5=CC(=O)OC5)C(OC(C)=O)CC43O)C2)OC(C)C1OC1OC(CO)C(O)C(O)C1O (stereo not given),inactive
3,CCC(C)(OC(C)=O)C(=O)O[C@H]1[C@H](OC(C)=O)C[C@@H]2[C@@](C)([C@@H]3C[C@H]4C=CO[C@H]4O3)[C@H](C)C[C@H](OC(C)=O)[C@@]2(COC(C)=O)[C@@]12CO2 (stereo not given in full),inactive
4,CC(=O)O[C@H]1C[C@@H](OC(C)=O)C(C)(C)C2C[C@@H](O)[C@]3(C)C(CC[C@@]4(C)[C@H](C5=CC(=O)OC5O)C[C@H]5O[C@]543)[C@]21C (stereo not given in full),inactive
5,CCN1C[C@]2(COC)[C@H](O)C[C@H](OC)[C@]34[C@@H]5C[C@]6(O)[C@H](OC(=O)c7ccccc7)[C@@H]5[C@@](O)([C@H]([C@H](OC)[C@H]23)[C@@H]14)[C@@H](O)[C@@H]6OC,inactive
6,COc1cc(CCNCc2ccccc2O)c(OC)cc1C#N,inactive
7,COC1CC(O[C@H]2CC[C@@]3(C)C(=CCC4C3C(O)[C@@H](O)[C@]3(C)[C@@H](C(C)=O)CC[C@]43O)C2)OC(C)C1OC1CC(OC)C(OC2OC(C)C(O)C(O)C2O)C(C)O1 (stereo not given in full),inactive
8,C[C@@H]1C(=O)O[C@H]2[C@H](O)[C@@]34[C@@H]5OC(=O)[C@@]3(O[C@@H]3OC(=O)[C@@H](O)[C@@]34[C@H](C(C)(C)C)[C@H]5O)[C@@]12O,inactive
9,CC12CCC3C(CCC4(O)CC(O)CCC34C=O)C1(O)CCC2C1=CC(=O)OC1 (stereo not given),inactive
10,CC1C/C=C/C(O)C(O)CC/C=C/c2cc(O)cc(O)c2C(=O)O1 (stereo not given),inactive
11,CCOc1ccccc1-n1c(C(C)N2CCN(C(=O)COc3ccc(Cl)cc3)CC2)nc2ccccc2c1=O (stereo not given),inactive
12,CC[C@H]1CN2CC[C@H]1C[C@@H]2[C@@H](O)c1ccnc2ccc(OC)cc12,inactive
13,CN(C(=O)Cc1ccccc1)C(CN1CCCC1)c1ccccc1 (stereo not given),inactive
14,OC1(c2ccc(Cl)cc2)c2ccccc2C2=NCCN21 (stereo not given),inactive
15,Cc1cc(C(=O)CN2CCCC2)c(C)n1-c1ccc(F)cc1,inactive
16,Cc1cn(C[C@H](N)C(=O)O)c(=O)n(Cc2cc(-c3ccccc3)sc2C(=O)O)c1=O,inactive
17,CC(C)(O)[C@H]1O[C@H]2CC[C@@]3(C)[C@@](O)(CC[C@H]4Cc5c([nH]c6ccccc56)[C@@]43C)C2=CC1=O,inactive
18,N#C[C@@H](O[C@@H]1O[C@H](CO[C@@H]2O[C@H](CO)[C@@H](O)[C@H](O)[C@H]2O)[C@@H](O)[C@H](O)[C@H]1O)c1ccccc1,inactive
19,O=C(O)c1ccnc2cc(C(OCCN3CCCCC3)c3ccccc3Cl)[nH]c12 (stereo not given),inactive
20,COC(=O)N1CCN(C(=O)Cc2ccc(Cl)c(Cl)c2)[C@@H](CN2CCCC2)C1,inactive
21,CCc1[nH]c2ccc(OC)cc2c1CCN(C)C,inactive
22,COC1CC(=O)C23C(=O)NC(CC(C)C)C2C(C)=C(C)C(OO)C3/C=C(\C)CCC(O)C1O (stereo not given),inactive
23,CO[C@H]1[C@H](O)[C@H](O[C@H]2CC[C@]3(C)C4CC[C@]5(C)[C@H](C6=CC(=O)OC6)CC[C@]5(O)C4CC[C@@H]3C2)O[C@@H](C)[C@@H]1O (stereo not given in full),inactive
24,COc1cc2c(cc1OC)[C@@]13CCN4CC5=CCO[C@H]6CC(=O)N2[C@H]1[C@H]6[C@H]5C[C@H]43,inactive

# Molecular target: Lysine-specific demethylase 5B (Homo sapiens) (UniProt Q9UGL1)
# Sequence (Q9UGL1 whole entry, looked up): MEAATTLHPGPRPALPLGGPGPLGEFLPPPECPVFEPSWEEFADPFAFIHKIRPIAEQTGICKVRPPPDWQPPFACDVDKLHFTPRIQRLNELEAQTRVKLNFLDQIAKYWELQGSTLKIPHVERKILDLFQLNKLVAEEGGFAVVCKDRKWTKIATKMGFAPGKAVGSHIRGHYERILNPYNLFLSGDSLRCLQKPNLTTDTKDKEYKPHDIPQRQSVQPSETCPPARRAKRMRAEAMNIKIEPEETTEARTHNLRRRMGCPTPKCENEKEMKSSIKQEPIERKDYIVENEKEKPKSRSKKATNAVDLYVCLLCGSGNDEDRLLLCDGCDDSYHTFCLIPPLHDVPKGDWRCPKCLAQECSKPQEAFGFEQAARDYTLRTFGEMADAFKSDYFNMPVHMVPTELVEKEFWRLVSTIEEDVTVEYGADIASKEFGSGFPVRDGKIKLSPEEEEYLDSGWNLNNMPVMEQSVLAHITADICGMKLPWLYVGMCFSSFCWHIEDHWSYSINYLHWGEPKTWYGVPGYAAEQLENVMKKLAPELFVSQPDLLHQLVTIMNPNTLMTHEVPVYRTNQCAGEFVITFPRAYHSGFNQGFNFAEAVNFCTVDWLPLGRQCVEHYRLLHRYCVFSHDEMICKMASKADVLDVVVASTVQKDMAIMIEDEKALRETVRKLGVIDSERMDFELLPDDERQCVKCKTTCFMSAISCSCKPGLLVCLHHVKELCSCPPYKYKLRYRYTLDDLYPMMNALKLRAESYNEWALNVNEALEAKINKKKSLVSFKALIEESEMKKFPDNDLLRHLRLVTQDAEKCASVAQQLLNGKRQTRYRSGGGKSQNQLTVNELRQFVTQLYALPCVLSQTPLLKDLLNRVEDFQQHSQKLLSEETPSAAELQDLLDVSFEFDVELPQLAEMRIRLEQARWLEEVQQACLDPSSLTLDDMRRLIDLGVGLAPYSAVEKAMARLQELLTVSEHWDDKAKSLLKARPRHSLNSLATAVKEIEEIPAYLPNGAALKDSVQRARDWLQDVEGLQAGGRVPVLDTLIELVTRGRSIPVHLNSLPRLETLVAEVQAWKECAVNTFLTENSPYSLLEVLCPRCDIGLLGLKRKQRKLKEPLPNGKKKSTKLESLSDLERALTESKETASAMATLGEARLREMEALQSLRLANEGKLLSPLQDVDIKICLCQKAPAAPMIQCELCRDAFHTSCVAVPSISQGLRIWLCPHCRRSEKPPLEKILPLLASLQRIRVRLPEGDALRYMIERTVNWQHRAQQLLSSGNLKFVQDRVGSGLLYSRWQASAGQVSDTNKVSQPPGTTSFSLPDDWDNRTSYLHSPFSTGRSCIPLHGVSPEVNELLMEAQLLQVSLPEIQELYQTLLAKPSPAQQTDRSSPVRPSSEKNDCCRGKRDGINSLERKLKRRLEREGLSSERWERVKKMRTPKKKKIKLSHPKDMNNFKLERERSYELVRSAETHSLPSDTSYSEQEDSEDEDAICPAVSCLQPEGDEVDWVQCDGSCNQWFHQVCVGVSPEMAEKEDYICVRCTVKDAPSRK
# Assay: Optimization screen for KDM5B Histone Demethylases FDH coupled qHTS against the LOPAC library (AID 1347166)
# Settings: KDM5B demethylation, FDH-coupled NADH fluorescence (FDH is formaldehyde dehydrogenase); series mostly up to 57.5 µM
# Summary of the method: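 KDM5BDeltaAP (200nM final) in 50mM HEPES pH 7.5, 0.01% Tween-20 was preincubated with compound for 10 min at room temperature. A substrate mix of 12.5uM H3K4Me3, 25uM a-ketoglutarate, ascorbate, Fe2+, NAD+ and formaldehyde dehydrogenase was then added. NADH fluorescence (340/450 nm) was read initially and after 30 min.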
row,SMILES,Potency
1,COc1cc(CC(C)N)c(OC)cc1I (stereo not given),inactive
2,N#CCCN,inactive
3,COc1ccc2c(c1)/C(=C/c1cnc[nH]1)C(=O)N2,inactive
4,C[C@@H]1O[C@H](C[N+](C)(C)C)CS1,inactive
5,CCCn1c(C)c(C(=O)c2ccc3ccccc3c2)c2ccccc21,inactive
6,C[Se]C[C@H](N)C(=O)O,inactive
7,CCCCCCC(C)(C)c1ccc([C@@H]2C[C@H](O)CC[C@H]2CCCO)c(O)c1,inactive
8,C=CCN(C1=NCCN1)c1c(Cl)cccc1Cl,inactive
9,C=CCN1CC[C@]23c4c5ccc(O)c4O[C@@H]2/C(=N/N=C2\CC[C@@]4(O)C6Cc7ccc(O)c8c7[C@@]4(CCN6CC=C)[C@@H]2O8)CC[C@@]3(O)C1C5,inactive
